Among the data in ChEMBL document CHEMBL5598561, “ASAP - In vitro binding kinetics” (2024) are pKD values, retold here.

In this test the target is Nonstructural protein 3 (Zika virus) (UniProt A0A024AXB9).
Nonstructural protein 3 (Zika virus), sequence (A0A024AXB9 as listed by the source): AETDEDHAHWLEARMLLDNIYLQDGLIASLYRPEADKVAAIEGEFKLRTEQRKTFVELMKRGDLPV

On to `Cc1ccc(S(=O)(=O)CNC(=O)[C@H](Nc2ccc3c(c2)CNC3)c2cc(Cl)cc3[nH]ncc23)cc1`, for which the negative-log KD (pKD) (as a rule, the KD on a negative log10 scale, so that one unit is a factor of ten) runs as follows: (PRVABC59, Concentration 10.0 uM, Immobilization level 10000.0 pg/mm2, Rmax 21.0 pg/mm2, ka 226355.861 M-1s-1, kd 0.557 1/s) 5.61; (PRVABC59, Concentration 10.0 uM, Immobilization level 12000.0 pg/mm2, Rmax 37.0 pg/mm2, ka 111566.09 M-1s-1, kd 0.368 1/s) 5.48; (PRVABC59, Concentration 10.0 uM, Immobilization level 13000.0 pg/mm2, Rmax 27.0 pg/mm2, ka 177747.1 M-1s-1, kd 0.47 1/s) 5.58.

Turning to `O=C(Nc1ccc2c(c1)CNC2)c1cc(Cl)cc2nccnc12`, the pKD came out at 4.92 (PRVABC59, Concentration 10.0 uM, Immobilization level 10000.0 pg/mm2, Rmax 21.0 pg/mm2, ka 195303.568 M-1s-1, kd 2.342 1/s); 4.98 (PRVABC59, Concentration 10.0 uM, Immobilization level 12000.0 pg/mm2, Rmax 40.0 pg/mm2, ka 106100.572 M-1s-1, kd 1.111 1/s); 4.91 (PRVABC59, Concentration 10.0 uM, Immobilization level 13000.0 pg/mm2, Rmax 32.0 pg/mm2, ka 148862.644 M-1s-1, kd 1.839 1/s).

In the case of `O=C(Nc1ccc2c(c1)CNC2)c1cc(Cl)cc(C2CC2)c1`, the pKD reads like this: (PRVABC59, Concentration 10.0 uM, Immobilization level 10000.0 pg/mm2, Rmax 36.0 pg/mm2, ka 451548.811 M-1s-1, kd 1.111 1/s) 5.61; (PRVABC59, Concentration 10.0 uM, Immobilization level 12000.0 pg/mm2, Rmax 40.0 pg/mm2, ka 259383.571 M-1s-1, kd 0.558 1/s) 5.67; (PRVABC59, Concentration 10.0 uM, Immobilization level 13000.0 pg/mm2, Rmax 32.0 pg/mm2, ka 444846.323 M-1s-1, kd 0.765 1/s) 5.76.

Regarding `CCCN1C(=O)[C@](C#N)(Nc2ccc3c(c2)CNC3)c2ccccc21`, the pKD by setting is: (PRVABC59, Concentration 10.0 uM, Immobilization level 3900.0 pg/mm2, Rmax 21.0 pg/mm2, ka 159960.868 M-1s-1, kd 3.775 1/s) 4.63; (PRVABC59, Concentration 10.0 uM, Immobilization level 5500.0 pg/mm2, Rmax 21.0 pg/mm2, ka 193790.134 M-1s-1, kd 2.393 1/s) 4.91; (PRVABC59, Concentration 10.0 uM, Immobilization level 12000.0 pg/mm2, Rmax 14.0 pg/mm2, ka 179346.718 M-1s-1, kd 2.44 1/s) 4.87.

`N#CCCNC(=O)[C@H](Nc1ccc2c(c1)CNC2)c1cc(Cl)cc(C2CC2)c1`: the pKD (PRVABC59, Concentration 10.0 uM, Immobilization level 10000.0 pg/mm2, Rmax 28.0 pg/mm2, ka 442303.592 M-1s-1, kd 0.092 1/s) stood at 6.68; the pKD (PRVABC59, Concentration 10.0 uM, Immobilization level 12000.0 pg/mm2, Rmax 54.0 pg/mm2, ka 245042.447 M-1s-1, kd 0.064 1/s) is 6.58; the pKD (PRVABC59, Concentration 10.0 uM, Immobilization level 13000.0 pg/mm2, Rmax 39.0 pg/mm2, ka 364691.558 M-1s-1, kd 0.079 1/s) amounted to 6.67.

`Cn1cc(CCc2nc3c(C(=O)Nc4ccc5c(c4)CNC5)cc(Cl)cc3[nH]2)cn1` displayed a pKD (PRVABC59, Concentration 10.0 uM, Immobilization level 10000.0 pg/mm2, Rmax 29.0 pg/mm2, ka 162831.43 M-1s-1, kd 0.539 1/s) of 5.48; a pKD (PRVABC59, Concentration 10.0 uM, Immobilization level 12000.0 pg/mm2, Rmax 67.0 pg/mm2, ka 60654.253 M-1s-1, kd 0.241 1/s) of 5.4; a pKD (PRVABC59, Concentration 10.0 uM, Immobilization level 13000.0 pg/mm2, Rmax 46.0 pg/mm2, ka 118753.092 M-1s-1, kd 0.416 1/s) of 5.46.

`N[C@H]1CCc2ccc(NC(=O)c3cc(Cl)cc4[nH]ncc34)cc21`: the pKD is, setting by setting: (PRVABC59, Concentration 10.0 uM, Immobilization level 3900.0 pg/mm2, Rmax 29.0 pg/mm2, ka 348858.596 M-1s-1, kd 0.945 1/s) 5.57; (PRVABC59, Concentration 10.0 uM, Immobilization level 4900.0 pg/mm2, Rmax 45.0 pg/mm2, ka 214378.611 M-1s-1, kd 0.858 1/s) 5.4; (PRVABC59, Concentration 10.0 uM, Immobilization level 5500.0 pg/mm2, Rmax 42.0 pg/mm2, ka 277409.149 M-1s-1, kd 0.816 1/s) 5.53; (PRVABC59, Concentration 10.0 uM, Immobilization level 10000.0 pg/mm2, Rmax 43.0 pg/mm2, ka 267738.182 M-1s-1, kd 1.043 1/s) 5.41; (PRVABC59, Concentration 10.0 uM, Immobilization level 12000.0 pg/mm2, Rmax 61.0 pg/mm2, ka 230496.11 M-1s-1, kd 0.784 1/s) 5.47; (PRVABC59, Concentration 10.0 uM, Immobilization level 13000.0 pg/mm2, Rmax 48.0 pg/mm2, ka 351322.313 M-1s-1, kd 0.852 1/s) 5.62.

Turning to `N#Cc1cc(C(=O)Nc2ccc3c(c2)CNC3)cc(C(F)(F)F)c1`, the pKD reads like this: (PRVABC59, Concentration 1.0 uM, Immobilization level 3900.0 pg/mm2, Rmax 43.0 pg/mm2, ka 266866.495 M-1s-1, kd 1.179 1/s) 5.36; (PRVABC59, Concentration 10.0 uM, Immobilization level 4900.0 pg/mm2, Rmax 32.0 pg/mm2, ka 534169.763 M-1s-1, kd 0.781 1/s) 5.84; (PRVABC59, Concentration 10.0 uM, Immobilization level 5500.0 pg/mm2, Rmax 33.0 pg/mm2, ka 604018.636 M-1s-1, kd 0.866 1/s) 5.84; (PRVABC59, Concentration 10.0 uM, Immobilization level 10000.0 pg/mm2, Rmax 37.0 pg/mm2, ka 362843.113 M-1s-1, kd 0.996 1/s) 5.56; (PRVABC59, Concentration 10.0 uM, Immobilization level 12000.0 pg/mm2, Rmax 65.0 pg/mm2, ka 232125.016 M-1s-1, kd 0.861 1/s) 5.43; (PRVABC59, Concentration 10.0 uM, Immobilization level 13000.0 pg/mm2, Rmax 45.0 pg/mm2, ka 383567.228 M-1s-1, kd 0.798 1/s) 5.68.

As for `Cc1cc(C(=O)Nc2ccc3c(c2)CNC3)c2cn[nH]c2c1`, the pKD reads like this: (PRVABC59, Concentration 10.0 uM, Immobilization level 10000.0 pg/mm2, Rmax 20.0 pg/mm2, ka 694418.255 M-1s-1, kd 0.431 1/s) 6.21; (PRVABC59, Concentration 10.0 uM, Immobilization level 12000.0 pg/mm2, Rmax 39.0 pg/mm2, ka 340621.404 M-1s-1, kd 0.261 1/s) 6.12; (PRVABC59, Concentration 10.0 uM, Immobilization level 13000.0 pg/mm2, Rmax 29.0 pg/mm2, ka 572465.277 M-1s-1, kd 0.338 1/s) 6.23.
